# Test results taken from PMC8384837, “Expanding the binding specificity for RNA recognition by a PUF domain”.
# Substitutions are numbered along the chain they refer to.
# What was measured:
# Assay in all cases: yeast three-hybrid, YBZ-1, SC-Leu-His + 0.5 mM 3-AT, 4 days
# Settings in all cases: tags: N-Gal4 AD-HA kept; label: inside an RPR1-promoter hybrid RNA with tandem MS2 sites; ssRNA
# PUM1 PUF domain R8-HFL = PUM1 PUF domain R8-HFL (Homo sapiens, UniProt Q14671 828-1176, N1122H;Y1123F;Q1126L)
# Method in brief: (§1)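 Repeat regions from input (SC-Leu) and selection (SC-Leu-His + 0.5 mM 3-AT) plates were PCR-amplified and Illumina-sequenced after four days of growth. The cells were strain YBZ-1 with a LexA–MS2 coat fusion and a HIS3 reporter, co-expressing Pumilio-1 PUF domain libraries and matching RNA elements from a centromeric plasmid. The interaction score is the log change in variant frequency from input to selection, taken in log2 with a pseudocount of 1 for absent variants.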
# PUM1 PUF domain R8-DYR = PUM1 PUF domain R8-DYR (Homo sapiens, UniProt Q14671 828-1176, N1122D;Q1126R)
# Method in brief: as §1
# PUM1 PUF domain R8-KRH = PUM1 PUF domain R8-KRH (Homo sapiens, UniProt Q14671 828-1176, N1122K;Y1123R;Q1126H)
# Method in brief: as §1
# PUM1 PUF domain R8-HFP = PUM1 PUF domain R8-HFP (Homo sapiens, UniProt Q14671 828-1176, N1122H;Y1123F;Q1126P)
# Method in brief: as §1
# PUM1 PUF domain R8-PYC = PUM1 PUF domain R8-PYC (Homo sapiens, UniProt Q14671 828-1176, N1122P;Q1126C)
# Method in brief: as §1
# PUM1 PUF domain R3-LWI = PUM1 PUF domain R3-LWI (Homo sapiens, UniProt Q14671 828-1176, C935L;R936W;Q939I)
# Method in brief: as §1
# PUM1 PUF domain R3-SSD = PUM1 PUF domain R3-SSD (Homo sapiens, UniProt Q14671 828-1176, C935S;R936S;Q939D)
# Method in brief: as §1
# PUM1 PUF domain R6-LYA = biological target: T1, PUM1 PUF domain R6-LYA (Homo sapiens, UniProt Q14671 828-1176, N1043L;Q1047A)
# T1 sequence: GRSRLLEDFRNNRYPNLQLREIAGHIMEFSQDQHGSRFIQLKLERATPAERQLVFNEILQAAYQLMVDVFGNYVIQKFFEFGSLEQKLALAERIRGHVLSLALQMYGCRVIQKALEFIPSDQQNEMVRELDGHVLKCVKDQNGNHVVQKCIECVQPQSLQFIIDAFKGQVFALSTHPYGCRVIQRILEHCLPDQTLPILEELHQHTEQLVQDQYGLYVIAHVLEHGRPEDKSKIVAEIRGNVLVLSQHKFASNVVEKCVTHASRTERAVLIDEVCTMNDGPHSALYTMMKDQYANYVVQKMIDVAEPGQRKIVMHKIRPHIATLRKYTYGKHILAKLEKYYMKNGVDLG
# Method in brief: as §1
# PUM1 PUF domain R6-KWC = biological target: T2, PUM1 PUF domain R6-KWC (Homo sapiens, UniProt Q14671 828-1176, N1043K;Y1044W;Q1047C)
# T2 sequence: T1 sequence with L216K, Y217W, A220C
# Method in brief: as §1
# PUM1 PUF domain R3-VRH = PUM1 PUF domain R3-VRH (Homo sapiens, UniProt Q14671 828-1176, C935V;Q939H)
# Method in brief: as §1
# PUM1 PUF domain R6-RWL = biological target: T3, PUM1 PUF domain R6-RWL (Homo sapiens, UniProt Q14671 828-1176, N1043R;Y1044W;Q1047L)
# T3 sequence: T1 sequence with L216R, Y217W, A220L
# Method in brief: as §1
# PUM1 PUF domain R6-CWL = biological target: T4, PUM1 PUF domain R6-CWL (Homo sapiens, UniProt Q14671 828-1176, N1043C;Y1044W;Q1047L)
# T4 sequence: T1 sequence with L216C, Y217W, A220L
# Method in brief: as §1
# PUM1 PUF domain R1-KFV = PUM1 PUF domain R1-KFV (Homo sapiens, UniProt Q14671 828-1176, S863K;R864F;Q867V)
# Method in brief: as §1
# PUM1 PUF domain R5-AAR = PUM1 PUF domain R5-AAR (Homo sapiens, UniProt Q14671 828-1176, C1007A;R1008A;Q1011R)
# Method in brief: as §1
# PUM1 PUF domain R4-DFR = PUM1 PUF domain R4-DFR (Homo sapiens, UniProt Q14671 828-1176, N971D;H972F;Q975R)
# Method in brief: as §1
# [1] = biological target: PUM1 PUF domain R1-QFR R2-VFQ R7-NPG (Homo sapiens, UniProt Q14671 828-1176, S863Q;R864F;Q867R;N899V;Y900F;S1079N;N1080P;E1083G)
# Method in brief: as §1
# PUM1 PUF domain R1-TKK = PUM1 PUF domain R1-TKK (Homo sapiens, UniProt Q14671 828-1176, S863T;R864K;Q867K)
# Method in brief: as §1
# PUM1 PUF domain R3-RPQ = PUM1 PUF domain R3-RPQ (Homo sapiens, UniProt Q14671 828-1176, C935R;R936P)
# Method in brief: as §1
sequence,measurement,setting,value
GGCUAGAACUAGUGGAUCCCCCGGCGCCCGGCGGCUCGAGCCCGGGUAAGCGUAAAUAGUCUGCAUGCCGCCGGGCGCCAUGCCUGCAGGUCGACUCUAGAAAACAUG,binding signal,PUM1 PUF domain R8-HFL,2.79 log2 enrichment (interaction score)
same,binding signal,PUM1 PUF domain R8-DYR,3.04 log2 enrichment (interaction score)
same,binding signal,PUM1 PUF domain R8-KRH,2.93 log2 enrichment (interaction score)
same,binding signal,PUM1 PUF domain R8-HFP,6.79 log2 enrichment (interaction score)
same,binding signal,PUM1 PUF domain R8-PYC,3.77 log2 enrichment (interaction score)
GGCUAGAACUAGUGGAUCCCCCGGCGCCCGGCGGCUCGAGCCCGGGUAAGUGUAAGUAGUCUGCAUGCCGCCGGGCGCCAUGCCUGCAGGUCGACUCUAGAAAACAUG,binding signal,PUM1 PUF domain R3-LWI,3.8 log2 enrichment (interaction score)
same,binding signal,PUM1 PUF domain R3-SSD,2.19 log2 enrichment (interaction score)
GGCUAGAACUAGUGGAUCCCCCGGCGCCCGGCGGCUCGAGCCCGGGUAAGUGAAAAUAGUCUGCAUGCCGCCGGGCGCCAUGCCUGCAGGUCGACUCUAGAAAACAUG,binding signal,PUM1 PUF domain R6-LYA,1.91 log2 enrichment (interaction score)
same,binding signal,PUM1 PUF domain R6-KWC,6.72 log2 enrichment (interaction score)
GGCUAGAACUAGUGGAUCCCCCGGCGCCCGGCGGCUCGAGCCCGGGUAAGUGUAAAUAGUCUGCAUGCCGCCGGGCGCCAUGCCUGCAGGUCGACUCUAGAAAACAUG,binding signal,PUM1 PUF domain R6-LYA,2.58 log2 enrichment (interaction score)
same,binding signal,PUM1 PUF domain R8-DYR,0.87 log2 enrichment (interaction score)
same,binding signal,PUM1 PUF domain R3-VRH,4.55 log2 enrichment (interaction score)
same,binding signal,PUM1 PUF domain R6-RWL,5.11 log2 enrichment (interaction score)
same,binding signal,PUM1 PUF domain R6-CWL,3.76 log2 enrichment (interaction score)
GGCUAGAACUAGUGGAUCCCCCGGCGCCCGGCGGCUCGAGCCCGGGUAAGUGUAAAUUGUCUGCAUGCCGCCGGGCGCCAUGCCUGCAGGUCGACUCUAGAAAACAUG,binding signal,PUM1 PUF domain R1-KFV,3.92 log2 enrichment (interaction score)
GGCUAGAACUAGUGGAUCCCCCGGCGCCCGGCGGCUCGAGCCCGGGUAAGUGUUAAUAGUCUGCAUGCCGCCGGGCGCCAUGCCUGCAGGUCGACUCUAGAAAACAUG,binding signal,PUM1 PUF domain R5-AAR,1.62 log2 enrichment (interaction score)
GGCUAGAACUAGUGGAUCCCCCGGCGCCCGGCGGCUCGAGCCCGGGUAAGUGUCAAUAGUCUGCAUGCCGCCGGGCGCCAUGCCUGCAGGUCGACUCUAGAAAACAUG,binding signal,PUM1 PUF domain R5-AAR,4.02 log2 enrichment (interaction score)
GGCUAGAACUAGUGGAUCCCCCGGCGCCCGGCGGCUCGAGCCCGGGUAAGUGUACAUAGUCUGCAUGCCGCCGGGCGCCAUGCCUGCAGGUCGACUCUAGAAAACAUG,binding signal,PUM1 PUF domain R4-DFR,5.83 log2 enrichment (interaction score)
GGCUAGAACUAGUGGAUCCCCCGGCGCCCGGCGGCUCGAGCCCGGGUAAGUGUAUAUAGUCUGCAUGCCGCCGGGCGCCAUGCCUGCAGGUCGACUCUAGAAAACAUG,binding signal,PUM1 PUF domain R4-DFR,6.14 log2 enrichment (interaction score)
GGCUAGAACUAGUGGAUCCCCCGGCGCCCGGCGGCUCGAGCCCGGGUAAGUUUAAAACGUCUGCAUGCCGCCGGGCGCCAUGCCUGCAGGUCGACUCUAGAAAACAUG,binding signal,[1],6.82 log2 enrichment (interaction score)
GGCUAGAACUAGUGGAUCCCCCGGCGCCCGGCGGCUCGAGCCCGGGUAAGUGUAAAUCGUCUGCAUGCCGCCGGGCGCCAUGCCUGCAGGUCGACUCUAGAAAACAUG,binding signal,PUM1 PUF domain R1-TKK,3.92 log2 enrichment (interaction score)
GGCUAGAACUAGUGGAUCCCCCGGCGCCCGGCGGCUCGAGCCCGGGUAAGUGUAAUUAGUCUGCAUGCCGCCGGGCGCCAUGCCUGCAGGUCGACUCUAGAAAACAUG,binding signal,PUM1 PUF domain R3-RPQ,3.45 log2 enrichment (interaction score)
